Test results reported in PubChem BioAssay (NCATS).
Several values for one entry are separate records, joined by “and”; a condition that tells them apart may be missing. Identical values can stand only once. Inconclusive results are not listed. A structure can be active in one record and inactive in another. Activity calls are given as the source filed them. Calls follow the shape of the dose curve; as a rule, active = well fitted inhibition curve with a large enough effect; inconclusive = small, poorly fitted or top-dose-only effect; inactive = flat fitted curve, though single readings scatter.

Legend:
[1] = qHTS profiling for inhibitors of Plasmodium falciparum proliferation (AID 504749);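 as to activity, negative = inhibition: 0% = DMSO vehicle and full inhibition = artemisinin control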; as to all read-outs here: nearly all actives have a fitted effect of over 60% in size; details: P. falciparum in erythrocytes, SYBR Green DNA, 72 h; for activity, negative = inhibition: at 28.7 µM (top of the series)
In short: (§1)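 P. falciparum-infected erythrocytes (0.3% parasitemia, 2.5% hematocrit) incubated with compound 72 h at 37 C, 5% CO2. Parasite DNA detected by SYBR Green after lysis, overnight at room temperature; normalised to 0.29 uM artemisinin and DMSO.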

[2] = tested on: 3D7; experiment: as above; details: P. falciparum in erythrocytes, SYBR Green DNA, 72 h; series mostly up to 28.7 µM
In short: as §1

[3] = tested on: 7G8; experiment: as above; details: P. falciparum in erythrocytes, SYBR Green DNA, 72 h; series mostly up to 28.7 µM
In short: as §1
Potency is read from the fitted curve at half-maximal effect.

C=CCC1(C(C)CCC)C(=O)N=C(S)NC1=O (stereo not drawn)
inactive: activity, negative = inhibition ([1]; parasite line A) -5.63% | activity, negative = inhibition ([1]; parasite line B) -5% | Potency [2] | Potency [3]

ClC1C(Cl)C(Cl)C(Cl)C(Cl)C1Cl (stereo not drawn)
inactive: activity, negative = inhibition ([1]; parasite line A) 10.1% | activity, negative = inhibition ([1]; parasite line B) 13.2% | Potency [2] | Potency [3]

S=C(S)N1CCNCC1
inactive: activity, negative = inhibition ([1]; parasite line A) 5.54% | activity, negative = inhibition ([1]; parasite line B) 4.75% | Potency [2] | Potency [3]

[N-]=[N+]=CC(=O)OCC(N)C(=O)O (stereo not drawn)
inactive: activity, negative = inhibition ([1]; parasite line A) 3.54% | activity, negative = inhibition ([1]; parasite line B) -4.07% | Potency [2] | Potency [3]

Clc1ccc(C2(Cn3cncn3)OCCO2)c(Cl)c1
inactive: activity, negative = inhibition ([1]; parasite line A) 8.04% | activity, negative = inhibition ([1]; parasite line B) -7.5% | Potency [2]

CC(N)Cc1ccc(O)cc1 (stereo not drawn)
inactive: activity, negative = inhibition ([1]; parasite line A) -0.875% | activity, negative = inhibition ([1]; parasite line B) 1.76% | Potency [2] | Potency [3]

CCOP(=O)(OCC)O/C(=C/Cl)c1ccc(Cl)cc1Cl
inactive: activity, negative = inhibition ([1]; parasite line A) -27.9% | activity, negative = inhibition ([1]; parasite line B) -21.8% | Potency [2]

CC1CCC(C(C)C)C(OC(=O)c2ccccc2N)C1 (stereo not drawn)
inactive: activity, negative = inhibition ([1]; parasite line A) -17.5% | activity, negative = inhibition ([1]; parasite line B) -19.4% | Potency [2]

c1ccc2cc(CC3=NCCN3)ccc2c1
inactive: activity, negative = inhibition ([1]; parasite line A) 3.45% | activity, negative = inhibition ([1]; parasite line B) -0.535% | Potency [2]

CC(=O)O[C@H]1CC[C@H]2[C@@H]3CCC4=CC(=O)CCC4=C3C=C[C@]12C
inactive: activity, negative = inhibition ([1]; parasite line A) 4.1% | activity, negative = inhibition ([1]; parasite line B) 0.383% | Potency [2]

CC(C)(C)c1cc(O)ccc1O
active: Potency ([1]; parasite line A) 7.94 µM | Potency ([1]; parasite line B) 8.91 µM | Potency [2] 2.24 µM | Potency [3] 3.16 µM and 2.82 µM
inactive: activity, negative = inhibition ([1]; parasite line A) -22.4%

CC12NC(Cc3ccccc31)c1ccccc12 (stereo not drawn)
inactive: activity, negative = inhibition ([1]; parasite line A) -7.25% | activity, negative = inhibition ([1]; parasite line B) 6.66% | Potency [2]
